SENP6 block = blocks the human protease SENP6; Q9GZR1; Recombinant SENP6 catalytic domain, aminoluciferin luminescence; inhibition, % at 10 µM; 330,000 compounds, 1.8% hits; AID 2599;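 active = inhibition above about 50% at the single tested dose, limit read from the data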;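 also: plate controls were DMSO wells with enzyme for no effect and DMSO wells lacking enzyme for full effect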
C8 TRAIL sens = caspase-8 TRAIL sensitization; NB7+C8 cells + TRAIL, ATPlite viability luminescence; inhibition (viability loss, TRAIL sensitization), % at 10 µM; 360,000 compounds, 1% hits; AID 624354;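 active = compounds causing at least 50% loss of cell viability in the single-dose screen, relative to plate controls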
SENP8 block-1 = inhibitors of human SENP8 protease | inhibition, % at 20 µM | 360,000 compounds, 0.64% hits | recombinant SENP8, Nedd8 substrate fluorescence; in the data active = inhibition mostly above about 40%, no sharp cut-off; inactive = mostly below about 27%
Target sequence (Q96LD8 whole entry, looked up): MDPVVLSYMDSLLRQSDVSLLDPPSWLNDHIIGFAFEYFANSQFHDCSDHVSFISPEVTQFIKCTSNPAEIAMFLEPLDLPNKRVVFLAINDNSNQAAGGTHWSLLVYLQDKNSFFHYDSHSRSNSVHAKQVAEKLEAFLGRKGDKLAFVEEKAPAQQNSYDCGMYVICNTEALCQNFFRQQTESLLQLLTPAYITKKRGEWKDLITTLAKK
PPC-1+TRAIL kill = kills PPC-1 cancer cells in the presence of TRAIL | AID 1443 | 220,000 compounds, 0.41% hits | PPC-1 cells + TRAIL, ATPLite viability luminescence | cell killing (% activity), % at 4 µM or 5 µM;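 active = cell killing above 50% in the first pass at 4 µM, then a duplicate retest at 5 µM averaging 50% or more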;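 also: plate controls were cells with TRAIL plus DMSO for no effect and medium-only wells lacking cells for full effect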
SENP7 block = blocks the human protease SENP7 | inhibition, % at 5 µM | 330,000 compounds, 1.5% hits | Q9BQF6 | recombinant SENP7, Z-RLRGG-aminoluciferin luminescence, 40 min | AID 434973;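 active = inhibition above about 50% at the single test dose, limit read from the data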;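 also: plate controls were DMSO with enzyme for no effect and no enzyme buffer wells for full effect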
Target sequence (Q9BQF6 706-1050 limits assumed): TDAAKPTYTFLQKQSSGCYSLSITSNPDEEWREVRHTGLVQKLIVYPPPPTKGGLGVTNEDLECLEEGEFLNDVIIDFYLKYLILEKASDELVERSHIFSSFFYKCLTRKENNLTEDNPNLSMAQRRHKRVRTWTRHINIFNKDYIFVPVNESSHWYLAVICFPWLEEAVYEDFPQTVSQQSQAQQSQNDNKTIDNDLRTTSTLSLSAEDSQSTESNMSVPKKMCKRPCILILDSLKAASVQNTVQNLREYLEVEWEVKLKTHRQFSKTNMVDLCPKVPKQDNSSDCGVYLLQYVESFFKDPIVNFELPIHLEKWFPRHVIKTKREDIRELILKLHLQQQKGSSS
SENP8 block-2 = blocks the human protease SENP8; Q96LD8; purified SENP8, Z-RLRGG-aminoluciferin cleavage, luminescence; inhibition, % at 10 µM; 330,000 compounds, 1.2% hits; in the data active = inhibition above about 50%
SENP8 inh conf = SENP8 (human) inhibition, single concentration confirmation; 1,400 compounds, 15% hits; AID 624319; purified SENP8, Nedd8-AMC/pro-Nedd8 cleavage fluorescence, 30 min; inhibition, % at 25 µM; shares compounds with SENP8 block-1; in the data active = inhibition mostly above about 39%, no sharp cut-off; inactive = mostly below about 34%
Active calls of the source: *; i = inactive; . = not tested or not shown. Most compounds without a hit are left out; they make up all but 3% or so of the library.

SMILES | SENP6 block | C8 TRAIL sens | SENP8 block-1 | PPC-1+TRAIL kill | SENP7 block | SENP8 block-2 | SENP8 inh conf
O=C(O)C(SC(C(=O)O)c1ccccc1)c1ccccc1 (stereo unspecified) | . | -11 | 12 | . | . | . | .
Cc1c(Cl)c(C(=O)NNC(=S)NCc2ccco2)nn1C | -12 | 2 | 40* | 8 | -7 | -10 | 14
Oc1ccc(N=Nc2n[nH]c(-c3ccc(Br)cc3)n2)cc1 | . | -2 | 24 | -2 | . | . | .
CC(=O)OCCNc1cc(SCc2ccco2)c2nonc2c1[N+](=O)[O-] | . | 4 | 76* | 31 | . | . | 10
O=S(=O)(Nc1cccc2ccccc12)c1cccs1 | 8 | -5 | -68 | . | 9 | -1 | .
Cc1c(C(=O)c2ccc(F)cc2F)c2ccccn2c1CCc1ccccn1 | . | -15 | 36 | . | . | . | .
O=C(CN1CCc2ccccc2C1)Nc1ccc(OC(F)(F)F)cc1 | -19 | -5 | 9 | . | 2 | -1 | .
N#CCCN(Cc1ccccc1)C(=O)CCC(=O)c1ccc(F)cc1 | . | -30 | -5 | . | . | . | .
Fc1ccc2cc(-c3cccnc3)ncc2c1 | -7 | 14 | -18 | . | 5 | 5 | .
CCC(C(=O)Nc1cccc(S(=O)(=O)N(C)c2ccccc2)c1)c1ccccc1 (stereo unspecified) | -10 | -12 | 10 | . | -2 | -5 | .
CCOC(=O)c1ccc(S(=O)(=O)NCCNCc2ccccc2)cc1 | -11 | -2 | 14 | . | -7 | -6 | .
COc1ccc(S(=O)(=O)N2CCC(C(=O)NCc3ccncc3)CC2)cc1OC | -42 | -7 | -3 | . | -7 | -10 | .
Cc1cc2nn(-c3cccc4ccccc34)nc2cc1N | 13 | -5 | -353 | 23 | 12 | -4 | .
O/N=C1/CCc2cccc3cccc1c23 | 1 | -4 | 4 | 8 | -1 | 0 | .
Cc1cccc(N2C(=O)Cc3ccccc3C2=O)c1 | 31 | -32 | 82* | . | 24 | 20 | 43
COC(=O)c1cc(=O)nc(NN=C2c3ccccc3-c3ccccc32)s1 | . | 1 | 38* | . | . | . | 25
COc1cccc(OCCNc2cc(N3CCCCC3)ccc2[N+](=O)[O-])c1 | -5 | 6 | 60* | -26 | -1 | -3 | 16
CCOC(=O)C(C)Sc1nc(-c2cccs2)ccc1C#N (stereo unspecified) | -11 | 8 | -286 | -10 | -1 | 9 | .
CS(=O)(=O)Oc1ccc(Br)c2cccnc12 | -19 | 6 | 22 | -8 | -6 | -9 | .
Cc1c(Cl)cccc1NC(=S)NCCc1ccccn1 | -21 | -2 | 47* | 5 | 2 | 5 | 16
Cc1ccc(NC(=O)COC(=O)COc2cccc3c2OC(C)(C)C3)cc1S(=O)(=O)N1CCOCC1 | -1 | 7 | 9 | . | -6 | 4 | .
O=C(COc1ccccc1)Nc1cc(Cl)ccc1Cl | 2 | 9 | 16 | . | -3 | -22 | .
CCCCOC(=O)C1=C(C)NC2(O)c3ccccc3C(=O)C12O (stereo unspecified) | 7 | 3 | 46* | 15 | 1 | 3 | 65*
CCN(CC)c1ccc(N=Cc2ccccc2[N+](=O)[O-])cc1 | 28 | -3 | 66* | 57* | 7 | -7 | 31
CCOc1ccc(C=NNc2ccc(S(=O)(=O)Nc3ccccc3C(=O)O)cc2[N+](=O)[O-])cc1 | -1 | 4 | 49* | . | -6 | 11 | 28
SMILES | SENP6 block | C8 TRAIL sens | SENP8 block-1 | PPC-1+TRAIL kill | SENP7 block | SENP8 block-2 | SENP8 inh conf
Cc1ccsc1/C=N\NC(=O)c1cc(C(C)(C)C)[nH]n1 | -17 | 7 | 7 | 33 | -13 | -25 | .
O=C(Nc1ccc(N2CCCC2)cc1)c1ccc([N+](=O)[O-])cc1Cl | -15 | -1 | 43* | -4 | -7 | -4 | 16
COc1ccccc1C(=O)OC(C)CN1CCN(C)CC1 (stereo unspecified) | 9 | -1 | 19 | . | 1 | 6 | .
COc1ccc(-n2nc3ccccc3n2)cc1 | -56 | -1 | 4 | -2 | -5 | -22 | .
COc1cc2ccccc2ccc1=NO | . | 6 | 4 | . | . | . | .
O=C(/C=C/c1ccc(Cl)cc1)N1CCN(c2ccc(Cl)cc2[N+](=O)[O-])CC1 | -25 | -9 | 43* | 16 | 1 | -5 | 14
CCOc1ccc(N2C(=O)CC(n3nc(C)cc3C)C2=O)cc1 (stereo unspecified) | -25 | 9 | 45* | 5 | -2 | -4 | 5
CCOc1ccc(NC(=S)Nc2ccc3nsnc3c2)cc1 | -25 | -16 | 43* | 26 | -5 | -8 | 39
O=C1Nc2ccccc2C1=O | -16 | -2 | 44* | . | 4 | -4 | 14
CN(C(=O)COC(=O)/C=C/c1ccc(C(F)(F)F)cc1)c1c(N)n(Cc2ccccc2)c(=O)[nH]c1=O | -5 | 2 | -1 | . | 0 | 0 | .
O=C(Cn1cc(F)c(=O)[nH]c1=O)c1ccco1 | . | 2 | 7 | . | . | . | .
CN(C)c1ccc(NC(=O)CSc2nc3c(c(=O)[nH]2)CCCC3)cc1 | 13 | 7 | 45* | -7 | 3 | 4 | 18
Cc1ccccc1-c1cc(C(=O)Nc2sc(C)c(C)c2C(N)=O)c2ccccc2n1 | 9 | 40 | -21 | 27 | 6 | -3 | .

Screening data (PubChem BioAssay)
